Source: PubChem
Rows were chosen to be rich in hits. Some 6.1% of all compounds tested hit in one or more screens of this group.
ATXN2 expr inh – inhibitors of ATXN2 expression | HEK-293 ATXN2-luciferase reporter, luminescence, 24 h | Potency, µM (top dose mostly 57 µM), for inactives: at the top dose activity change, negative = inhibition, actives largely listed as inhibitors | 0.72% of 360,000 active | AID 1745845; further: on the % scale 0 is the no-effect control and ±100 the full control effect; nearly all actives have a fitted effect of over 55% in size
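ATXN2-luciferase reporter cells (luciferase flanked by upstream and downstream ATXN2 gene portions) were treated 24 h at 37 °C with compounds at up to 57 uM. SteadyGlo luminescence gave expression; GF-AFC fluorescence gave viability.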
TGFb inhibitor – blocks TGF-b signaling | 1.2% of 410,000 active | AID 588855 | HepG2 CAGA-GFP TGF-b/SMAD3 reporter, GFP fluorescence, 18 h; TGF-beta stimulated, 500 pg/mL final | Potency, µM (top dose mostly 46.1 µM), for the others: at the top dose activity, negative = inhibition, usual class: inhibitors; further: on the % scale 0 is the no-effect control and ±100 the full control effect; nearly all actives have a fitted effect of over 65% in size
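Using HEPG2 CAGA-GFP reporter cells at 1000 cells/well, we pinned test compounds, stimulated with recombinant TGF-beta (500 pg/mL final) and measured total well GFP after 18 h.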
RORgamma inh – ROR gamma (mouse) transcription inhibition | P51450 | Drosophila S2 Gal4-RORgamma UAS-luciferase reporter, 20 h | Potency, µM (doses to about 53.6 µM), without a hit: top-dose activity change, negative = inhibition, usual class: inhibitors | 5.4% of 310,000 active; further: on the % scale 0 is the no-effect control and ±100 the full control effect; nearly all actives have a fitted effect of over 60% in size
Target sequence (P51450 whole entry, looked up, the tested form may be a part): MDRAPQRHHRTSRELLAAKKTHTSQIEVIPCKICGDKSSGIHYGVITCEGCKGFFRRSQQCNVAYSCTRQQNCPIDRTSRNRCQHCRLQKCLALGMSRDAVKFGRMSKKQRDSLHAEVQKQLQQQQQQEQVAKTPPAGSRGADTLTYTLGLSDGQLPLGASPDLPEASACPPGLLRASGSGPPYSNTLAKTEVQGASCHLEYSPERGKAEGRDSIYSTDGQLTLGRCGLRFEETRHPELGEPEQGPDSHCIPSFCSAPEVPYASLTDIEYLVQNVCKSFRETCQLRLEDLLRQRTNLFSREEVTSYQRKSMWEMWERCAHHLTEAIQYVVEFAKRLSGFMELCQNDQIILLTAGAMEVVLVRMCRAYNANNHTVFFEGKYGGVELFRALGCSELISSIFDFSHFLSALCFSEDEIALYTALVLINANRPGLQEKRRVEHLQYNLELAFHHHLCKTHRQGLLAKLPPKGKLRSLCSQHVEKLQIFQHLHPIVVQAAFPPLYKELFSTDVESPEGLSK
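Stably transfected Drosophila Schneider cells are the test system, with ROR gamma fused to Gal4 and luciferase under UAS control; luminescence is read after 20 hr of 700 uM copper sulfate induction at ambient temperature.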
HepG2 viability – kills HepG2 cells in TGF-b inhibitor counter-screen; Potency, µM (titrated, usually from 46.1 µM), for the others: top-dose activity change, negative = cytotoxicity, usual class: cytotoxic; HepG2 CAGA-GFP viability, ATP luminescence, 18 h; AID 588856; 0.76% of 410,000 active
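HepG2 CAGA-GFP cells (1000/well, DMEM with 1% FBS) received compound, then TGF-beta at 500 pg/mL final, and were incubated 18 hours at 37 degrees C. Viability was read by CellTiter-Glo luminescence. Media-only wells were set as complete cell-killing and DMSO as no toxicity.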
VP16 counter – counter-screen for ROR gamma inhibitors: Gal4-VP16 reporter. 3.5% of 310,000 active. Drosophila S2 Gal4-VP16 UAS-luciferase, luminescence, 20 h. AID 2546. Potency, µM (highest dose often 53.6 µM), without a hit: at the top dose activity, negative = inhibition, hits mostly inhibitors;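 further: Gal4-VP16 expression switched on by copper sulfate through the metallothionein promoter; on the % scale 0 is the no-effect control and ±100 the full control effect; nearly all actives have a fitted effect of over 50% in size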
S2 tox – cell viability loss in ATXN counter-screen. 0.49% of 400,000 active. S2 cells (HEK-293 line with an ATXN2-luciferase reporter) viability, CellTiter-Fluor protease fluorescence, 24 h. Potency, µM (highest dose often 56.7 µM), actives largely listed as cytotoxic; further: nearly all actives have a fitted effect of over 40% in size
Active calls of the source: *; [ ] = another dose, or the depositor's remark. The call rests on the fitted dose curve; in most records, active means well fitted curve in the direction sought with a large enough effect; inconclusive means small, poorly fitted or top-dose-only effect, or another doubt; inactive means no such curve, though single readings can be large; an effect the other way counts as inactive or inconclusive. Potency means the concentration at half of the fitted maximal effect.

What do the screens show for `CC1CCN(C(=O)CN2CC(C)Sc3ccccc32)CC1` (stereo not given)?
ATXN2 expr inh: 13.9%; TGFb inhibitor: 0.9%; HepG2 viability: 5.2%; S2 tox: inconclusive

How did COc1cc2c(cc1OC)CN(CCc1ccc(NC(=O)c3cccc4c(=O)c5cccc(OC)c5[nH]c34)cc1)CC2 do in these assays?
ATXN2 expr inh: 9.5%

Results for CCCCNC(=O)Nc1nnc(-c2ccc(OCC)cc2)o1 ?
ATXN2 expr inh: -8.0%; TGFb inhibitor: 4.2%; RORgamma inh: 7.08µM*; HepG2 viability: 0.4%; VP16 counter: 5.62µM*; S2 tox: inactive

How did O=C(Nc1ccccc1F)c1nc(S(=O)(=O)Cc2ccccc2F)ncc1Cl do in these assays?
ATXN2 expr inh: inconclusive; TGFb inhibitor: 4.47µM*; HepG2 viability: 8.91µM*; S2 tox: 17.8µM*

Results for CC(C)C[C@H](NC(=O)c1nc[nH]c1C(=O)NCCCCCN)C(=O)OCc1ccccc1 ?
ATXN2 expr inh: -5.4%; TGFb inhibitor: -52.6%; HepG2 viability: -3.4%; S2 tox: inactive

How did Cc1ccccc1C(=O)NNc1ncnc2c1cnn2-c1cccc(Cl)c1 do in these assays?
ATXN2 expr inh: -25.7%; TGFb inhibitor: -19.7%; HepG2 viability: -26.2%; S2 tox: inactive

Results for CC1CCCCN1C(=O)Cn1c(=O)n(-c2ccc(Cl)cc2)c(=O)c2c3c(sc21)CCC3 (stereo not given) ?
ATXN2 expr inh: -7.9%; TGFb inhibitor: -17.3%; HepG2 viability: -5.9%; S2 tox: inactive

How did COC(=O)N/N=C/c1ccccc1OCCOc1ccc(OC)cc1 do in these assays?
ATXN2 expr inh: 20.7%; TGFb inhibitor: -27.9%; RORgamma inh: 24.1%; HepG2 viability: -26.1%; VP16 counter: -12.2%; S2 tox: inactive

Results for CCC(C)NC(=O)CSc1nnc(-c2cc(-c3ccc(C)cc3)nc3ccccc23)n1N (stereo not given) ?
ATXN2 expr inh: 22.6%; TGFb inhibitor: 10.9%; RORgamma inh: 40.2%; HepG2 viability: 10.2%; VP16 counter: 11.5%; S2 tox: inactive

What do the screens show for `Cc1cc(C)c(CN2CCN(C(=O)Cn3cnc(C(=O)Nc4ccc(C)c(C)c4)n3)CC2)c(C)c1`?
ATXN2 expr inh: inconclusive; TGFb inhibitor: 15.8µM*; HepG2 viability: -99.5%; S2 tox: inconclusive

How did COc1ccc(NC(=O)c2cnc(N3CCCCC3)c3ccccc23)cc1Cl do in these assays?
TGFb inhibitor: inconclusive; HepG2 viability: -9.2%

How did CCN1CNC(=S)N(c2ccccc2OC)C1 do in these assays?
ATXN2 expr inh: -2.8%; TGFb inhibitor: 0.1%; RORgamma inh: -22.6%; HepG2 viability: 5.7%; VP16 counter: -0.3%; S2 tox: inactive

What do the screens show for `CCOc1ccccc1CNC(=O)C1CCCN(c2nnc(C)c3c(C)n(-c4ccccc4)nc23)C1` (stereo not given)?
ATXN2 expr inh: inconclusive; TGFb inhibitor: inconclusive; RORgamma inh: inconclusive; HepG2 viability: 0.3%; VP16 counter: inconclusive; S2 tox: 7.94µM*

How did c1ccc(CCNc2nc(-c3ccccn3)nc3ccccc23)cc1 do in these assays?
ATXN2 expr inh: inconclusive; TGFb inhibitor: inconclusive; RORgamma inh: 0.251µM*; HepG2 viability: -11.0%; VP16 counter: 4.47µM*; S2 tox: inconclusive

What do the screens show for `COc1ccc(/C=N/NC(=S)NC2CCS(=O)(=O)C2)cc1OC` (stereo not given)?
ATXN2 expr inh: -3.5%; TGFb inhibitor: 0.8%; RORgamma inh: 15.8µM*; HepG2 viability: -14.3%; VP16 counter: inconclusive; S2 tox: inactive

What do the screens show for `CSc1ncc(Cl)c(C(=O)Nc2c(C(=O)c3ccc(C)c(F)c3)oc3ccccc23)n1`?
ATXN2 expr inh: 2.3%; TGFb inhibitor: -8.5%; HepG2 viability: 1.2%; S2 tox: inactive

Results for Cc1ccc(C)c(OCc2cc(C(=O)N3CCc4sccc4C3)no2)c1 ?
ATXN2 expr inh: -3.1%; TGFb inhibitor: 0.9%; RORgamma inh: 2µM*; HepG2 viability: -8.9%; VP16 counter: inconclusive; S2 tox: inactive
